Data reported in PubChem BioAssay (EPA / NIEHS).
Results filed as inconclusive are left out. Calls of active or inactive are those of the source. The calls were made as follows: active = hit-call score of the fitted dose curve at least 0.9, where 1 is the maximum; inconclusive = response in the unintended direction; inactive = score below 0.9.

Columns and labels:
[1] = TOX21_p53_BLA_p2_viability: Viability Assessment in the Tox21 HCT-116 p53 Agonism Beta-lactamase Assay, Phase 2 (AID 2283591);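 also: compound exposure lasted 16 h at 37 °C; actives lower the ATP signal meaning cytotoxicity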
Method in brief: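 Cytotoxicity readout: CellTiter-Glo ATP luminescence, 30 min at room temperature, after the beta-lactamase read. Cells were HCT116 exposed 16 h at 37C to compounds pin-transferred at 217-fold dilution from DMSO stocks.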

[2] = molecular target: Cellular tumor antigen p53 (Homo sapiens) (UniProt P04637); assay: TOX21_p53_BLA_p2_ratio: Tox21 HCT-116 p53 Agonism Beta-lactamase Assay, Ratio, Phase 2 (AID 2283592)
Method in brief: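 Human colon HCT116 cells with an inducible p53 beta-lactamase reporter are exposed to test chemicals for 16 h at 37C. Reporter induction is read as the 460/530 nm emission ratio after CCF4-AM loading, normalized to DMSO.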

[3] = TOX21_p53_BLA_p3_viability: Viability Assessment in the Tox21 HCT-116 p53 Agonism Beta-lactamase Assay, Phase 3 (AID 2283593);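 also: cells exposed to compound for 16 h before reading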
Method in brief: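 Cellular ATP was quantified by CellTiter-Glo luminescence, read after 30 min at room temperature. Beforehand, HCT116 cells (4000/well) received compound 5 h post-seeding, 217-fold diluted from DMSO, then incubated 16 h at 37C.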

[4] = TOX21_p53_BLA_p4_viability: Viability Assessment in the Tox21 HCT-116 p53 Agonism Beta-lactamase Assay, Phase 4 (AID 2283597);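 also: hits lower the luminescence signal meaning cytotoxicity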
Method in brief: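 Luminescent ATP readout (CellTiter-Glo, 30 min, room temperature) in the same wells as the p53 bla ratio. HCT116 cells were treated for 16 h at 37C with DMSO-dissolved compounds.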

[5] = molecular target: Cellular tumor antigen p53 (Homo sapiens) (UniProt P04637); assay: TOX21_p53_BLA_p5_ratio: Tox21 HCT-116 p53 Agonism Beta-lactamase Assay, Ratio, Phase 5 (AID 2283599)
Method in brief: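 Beta-lactamase reporter ratio (blue 460 nm over green 530 nm, 405 nm excitation) after 2 h CCF4-AM loading, in HCT-116 cells exposed 16 h at 37 C to compounds pinned at 217-fold dilution. Increases relative to DMSO baseline scored.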

[6] = TOX21_p53_BLA_p5_viability: Viability Assessment in the Tox21 HCT-116 p53 Agonism Beta-lactamase Assay, Phase 5 (AID 2283600)
Method in brief: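 Seeded cells (4000/well) settle 5 h before compound addition. Plates then incubate 16 h at 37C, receive FRET substrate for 2 h, and finally CellTiter-Glo, with luminescence measured after a 30 min room-temperature incubation.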

Measured: outcome

Chain of Cellular tumor antigen p53 (Homo sapiens) (P04637 whole entry, looked up): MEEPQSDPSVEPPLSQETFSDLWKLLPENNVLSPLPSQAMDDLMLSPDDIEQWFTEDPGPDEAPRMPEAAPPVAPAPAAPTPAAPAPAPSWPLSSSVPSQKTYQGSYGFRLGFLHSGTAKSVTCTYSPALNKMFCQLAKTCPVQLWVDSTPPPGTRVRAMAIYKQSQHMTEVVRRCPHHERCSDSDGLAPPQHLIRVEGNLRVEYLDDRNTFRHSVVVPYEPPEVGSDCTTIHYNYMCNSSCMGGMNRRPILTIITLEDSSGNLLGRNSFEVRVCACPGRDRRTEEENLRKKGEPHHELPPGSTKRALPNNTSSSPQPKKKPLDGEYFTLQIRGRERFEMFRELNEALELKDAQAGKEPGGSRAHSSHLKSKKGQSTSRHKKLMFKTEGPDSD

CC1=C(O)C(=O)OC1C (stereo not drawn)
inactive: all assays above

CCCCCSCCCCC
inactive: all assays above

C=CCCC
inactive: all assays above
